From the supplement of paper PMC9477273

Each compound was assayed on DRIVER-selected RNA biosensor (aptazyme) pool (assay: maximum fold change of ribozyme cleavage across biosensor pool versus no-compound control; higher = stronger biosensor response (ligand inhibits cleavage)). Conditions: 10 µM.
Method: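 CleaveSeq: a pool of resynthesized hammerhead-ribozyme RNA biosensors (sTRSV scaffold with randomized loops, 1,730 sequences) was T7-transcribed at 37 °C for 15-30 min with a single compound at 10 µM. Cleaved and uncleaved products were counted by NGS, and fold change of cleavage was computed against the DMSO-only condition. The value is the maximum fold change of cleavage over all biosensors in the pool. About 255 compounds were tested individually.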
In the case of `CCOC(=O)C1=C(C)NC2=C(C(=O)c3ccccc32)C1c1ccc(C(F)(F)F)cc1` (stereo not given), the maximum fold change is reported as 2.29.
For `COc1ccc(/C=c2\s/c(=C/C(=O)c3ccc(C)cc3)[nH]c2=O)cc1OC`, the maximum fold change was 2.47.
For `O=C(Cn1ncc2c1-c1ccccc1OC2)N1CCC(Cc2ccccc2)CC1`, the maximum fold change was 3.52.
For `C=CC[n+]1c(/C=C2\C=CC=CN2C)sc2ccccc21`, the maximum fold change was 13.8.
`Cc1cccc(-c2nc3n(n2)C(c2ccccc2Cl)C2=C(CC(C)(C)CC2=O)N3)c1` (stereo not given) showed a maximum fold change of 1.83.
Compound `CCN1CCN(CCCNC(=O)c2ccc3c(c2)NC(=O)/C(=C/C(=O)c2ccc(OC)cc2)N3)CC1` has a maximum fold change of 8.68.
With `CC1CCN(S(=O)(=O)c2ccc3c(ccn3CC(=O)NCc3ccc(OC(C)C)cc3)c2)CC1` the maximum fold change was 2.62.
For `O=C(Cc1cn(Cc2cccc(Cl)c2)c2ccccc12)N1CCCC1`, the maximum fold change was 3.3.
`CCCN(CCC)CCCNS(=O)(=O)c1ccc(OCC)c2ncccc12` gave a maximum fold change of 2.96.
Work on `CC(C)CN(CC(C)C)c1nnc(NC(=O)NCc2ccco2)s1` yielded a maximum fold change of 2.36.
In the case of `N=C1/C(=C\c2ccc(Br)cc2)C(=O)N=C2SC(N3CCOCC3)=NN12`, the maximum fold change is reported as 2.79.
For `COc1ccc(S(=O)(=O)Nc2cccnc2)cc1`, the maximum fold change was 2.43.
In the case of `CCOc1ccc(CCNC(=O)CCn2c(=O)c3cccn3c3cccnc32)cc1OCC`, the maximum fold change is reported as 2.67.
Work on `Cc1nn2c(-c3ccncc3)nnc2c2ccccc12` yielded a maximum fold change of 10.8.
Work on `Cc1ccc(-c2noc(CCC(=O)NCc3ccc(F)cc3Cl)n2)cc1` yielded a maximum fold change of 3.35.
Compound `COc1ccccc1OCCCn1cccc1/C=C1\C(=N)N2N=C(N3CCOCC3)SC2=NC1=O` has a maximum fold change of 2.03.
With `CCOC(=O)c1c(NC(=O)COc2ccc(Cl)cc2Cl)sc2c1CCC2` the maximum fold change was 3.01.
With `Cc1oc(-c2ccccc2F)nc1CS(=O)(=O)CC(=O)N1CCC(Cc2ccccc2)CC1` the maximum fold change was 4.04.
For `CN(Cc1ccccc1)C(=O)CCc1nc(CN2CCN(C(=O)c3noc4c3CCCC4)CC2)no1`, the maximum fold change was 4.1.
`CC(=O)c1c(C)[nH]c2ccccc2c1=O` showed a maximum fold change of 2.03.
`N#C/C(=Cc1c(Oc2ccc(cc2)Br)nc2n(c1=O)cccc2)/C(=O)N1CCOCC1` gave a maximum fold change of 4.23.
`O=C(NCCCc1ccccc1)C1CCN(c2nnc(N3CCCC3=O)s2)CC1` was tested, and the maximum fold change was 3.05.
`COc1ccc(OC)c(/C=C2/N=C(c3ccc(OC)c(Br)c3)OC2=O)c1` gave a maximum fold change of 2.65.
Compound `Cc1ccc(C(=O)N(Cc2ccccc2F)C2CCS(=O)(=O)C2)cc1` (stereo not given) has a maximum fold change of 2.6.
`CNc1cnn(C23CC4CC(CC(CC(=O)O)(C4)C2)C3)c(=O)c1Cl` was tested, and the maximum fold change was 4.5.
`COc1ccc(CCn2c(SCC(=O)Nc3cc(C)n[nH]3)nc3ncccc3c2=O)cc1OC` showed a maximum fold change of 11.2.
In the case of `CCCOc1ccc(C2c3c(oc4ccccc4c3=O)C(=O)N2c2nccs2)cc1` (stereo not given), the maximum fold change is reported as 8.73.
`CC(C)NC(=O)C1(c2ccccc2)CCCC1` gave a maximum fold change of 2.11.
In the case of `COc1ccc(cc1)C1=N/C(=Cc2cc(OC)ccc2OC)/C(=O)O1`, the maximum fold change is reported as 1.9.
`Cc1c(C(=O)N2CCN(C)CC2)sc2ncnc(N3CCN(c4ccccn4)CC3)c12` gave a maximum fold change of 2.67.
Work on `Cc1ccc(C)c(Cn2c(C)c(CNCCCN3CCCC3=O)c(C(=O)O)c2C)c1` yielded a maximum fold change of 2.12.
For `COc1ccc(C(=O)/C=C2\Nc3ccc(C(=O)NCc4cccc(OC)c4)cc3NC2=O)cc1`, the maximum fold change was 7.89.
`COc1ccc(/C=C/C(=O)Nc2nc3ccc(S(C)(=O)=O)cc3s2)cc1Br` was tested, and the maximum fold change was 3.76.
For `COCCN1C(=O)c2[nH]nc(-c3ccccc3O)c2C1c1ccccc1` (stereo not given), the maximum fold change was 3.01.
In the case of `O=C1NC2(CCCCC2)N(C(=O)c2ccc(Cl)cc2)C2=C1CCCC2`, the maximum fold change is reported as 2.89.
Work on `CCOc1ccc(/C=C2\SC(N3CC(C)OC(C)C3)=NC2=O)cc1` (stereo not given) yielded a maximum fold change of 2.08.
Work on `CCOc1cc(C(=O)C(=O)c2ccc(OC)c(OCC)c2)ccc1OC` yielded a maximum fold change of 2.92.
`CN1C(=O)c2ccccc2C(C(=O)O)C1c1c[nH]c2ccccc12` (stereo not given) was tested, and the maximum fold change was 2.39.
In the case of `O=C1Nc2cc(C(=O)N3CCN(c4ccco4)CC3)ccc2N/C1=C\C(=O)c1ccc(Cl)cc1`, the maximum fold change is reported as 5.38.
In the case of `CCCCC(C(=O)N1CCCCC1)N1C(=O)c2ccccc2C1=O` (stereo not given), the maximum fold change is reported as 1.93.
